Laboratory results reported in PubChem BioAssay AID1159580 (chemical genetic matrix, 2015).
The whole screen tested about 5,500 compounds, of which about 2,000 (36%) were called active. Roughly 18% stayed inconclusive and do not appear here. Cut-off read from the data, not from the text of the source: active = normalized growth mostly below about 0.91 (no sharp cut-off); inconclusive = no clear call, values can overlap the other calls; inactive = mostly above about 0.92. The list shows a part of the results.

Test: chemical genetic growth profiling, strain panel (AID 1159580);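 note: tested at 20 µM; growth read once vehicle control cultures reached saturation at 30 °C; 1 = growth at the plate median or of vehicle wells; lower values mean less growth of the strain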
Conditions: growth OD

Measured: normalized growth

CC(=O)OCC[C@H](C)CCC=C(C)C
inactive: S. cerevisiae deletion strains, locus YJR043C, strain POL32, active compounds read low 1.01 | S. cerevisiae deletion strains, locus YJR066W, strain TOR1, active compounds read low 0.979 | S. cerevisiae deletion strains, locus YKL009W, strain mrt4, active compounds read low 1.01 | S. cerevisiae deletion strains, locus YKL068W, active compounds read low 1.03 | S. cerevisiae deletion strains, locus YKL085W, strain MDH1 (second series), active compounds read low 1.01 | S. cerevisiae deletion strains, locus YKL085W, strain MDH1, active compounds read low 1.01 | S. cerevisiae deletion strains, locus YKL160W, strain elf1, active compounds read low 0.978 | S. cerevisiae deletion strains, locus YKL190W, strain CNB1, active compounds read low 1.01 | S. cerevisiae deletion strains, locus YKR001C, strain vps1, active compounds read low 1.03 | S. cerevisiae deletion strains, locus YKR026C, strain gcn3, active compounds read low 0.994 | S. cerevisiae deletion strains, locus YKR091W, strain srl3, active compounds read low 0.986 | S. cerevisiae deletion strains, locus YLL001W, strain dnm1, active compounds read low 1.03 | S. cerevisiae deletion strains, locus YLL026W, active compounds read low 1.03 | S. cerevisiae deletion strains, locus YLL041C, strain sdh2, active compounds read low 1.02 | S. cerevisiae deletion strains, locus YLR027C, strain aat2, active compounds read low 1.02 | S. cerevisiae deletion strains, locus YLR039C, strain RIC1, active compounds read low 1.08 | S. cerevisiae deletion strains, locus YLR058C, strain SHM2, active compounds read low 1.02 | S. cerevisiae deletion strains, locus YLR102C, strain apc9, active compounds read low 1.02 | S. cerevisiae deletion strains, locus YLR113W, strain HOG1, active compounds read low 1.05 | S. cerevisiae deletion strains, locus YLR221C, strain rsa3, active compounds read low 1.04 | S. cerevisiae deletion strains, locus YLR258W, strain gsy2, active compounds read low 1.03 | S. cerevisiae deletion strains, locus YLR262C, strain YPT6 (second series), active compounds read low 0.991 | S. cerevisiae deletion strains, locus YLR262C, strain YPT6, active compounds read low 1.09 | S. cerevisiae deletion strains, locus YLR268W, strain sec22, active compounds read low 1.03 | S. cerevisiae deletion strains, locus YLR320W, strain mms22, active compounds read low 1 | S. cerevisiae deletion strains, locus YLR330W, strain CHS5, active compounds read low 1 | S. cerevisiae deletion strains, locus YLR342W, strain FKS1 (second series), active compounds read low 1.01 | S. cerevisiae deletion strains, locus YLR342W, strain FKS1, active compounds read low 0.975 | S. cerevisiae deletion strains, locus YLR357W, strain rsc2, active compounds read low 0.981 | S. cerevisiae deletion strains, locus YLR370C, strain arc18, active compounds read low 0.996 | S. cerevisiae deletion strains, locus YLR371W, strain rom2, active compounds read low 1.02 | S. cerevisiae deletion strains, locus YLR384C, strain iki3, active compounds read low 0.971 | S. cerevisiae deletion strains, locus YLR418C, strain cdc73, active compounds read low 1.02 | S. cerevisiae deletion strains, locus YML016C, strain PPZ1, active compounds read low 1.02 | S. cerevisiae deletion strains, locus YML032C, strain rad52, active compounds read low 1.03 | S. cerevisiae deletion strains, locus YML120C, strain ndi1, active compounds read low 0.988 | S. cerevisiae deletion strains, locus YML124C, strain tub3, active compounds read low 1.02 | S. cerevisiae deletion strains, locus YMR058W, strain fet3, active compounds read low 0.989 | S. cerevisiae deletion strains, locus YMR078C, strain ctf18, active compounds read low 1.04 | S. cerevisiae deletion strains, locus YMR125W, strain sto1, active compounds read low 0.985 | S. cerevisiae deletion strains, locus YMR129W, active compounds read low 0.985 | S. cerevisiae deletion strains, locus YMR205C, strain PFK2, active compounds read low 1.01 | S. cerevisiae deletion strains, locus YMR223W, strain ubp8, active compounds read low 1.04 | S. cerevisiae deletion strains, locus YMR231W, strain pep5, active compounds read low 0.983 | S. cerevisiae deletion strains, locus YMR307W, strain GAS1, active compounds read low 1.05 | S. cerevisiae deletion strains, locus YNL067W, strain RPL9B, active compounds read low 1.02 | S. cerevisiae deletion strains, locus YNL071W, strain lat1, active compounds read low 0.989 | S. cerevisiae deletion strains, locus YNL153C, strain GIM3, active compounds read low 1.01 | S. cerevisiae deletion strains, locus YNL183C, strain NPR1, active compounds read low 0.991 | S. cerevisiae deletion strains, locus YNL209W, strain ssb2, active compounds read low 0.979 | S. cerevisiae deletion strains, locus YNL233W, strain BNI4, active compounds read low 1.01 | S. cerevisiae deletion strains, locus YNL248C, strain rpa49, active compounds read low 0.984 | S. cerevisiae deletion strains, locus YNL250W, strain rad50, active compounds read low 1.03 | S. cerevisiae deletion strains, locus YNL271C, strain bni1, active compounds read low 1.02 | S. cerevisiae deletion strains, locus YNL298W, strain CLA4, active compounds read low 1.05 | S. cerevisiae deletion strains, locus YNL307C, strain MCK1, active compounds read low 1.04 | S. cerevisiae deletion strains, locus YNL322C, strain KRE1 (second series), active compounds read low 0.974 | S. cerevisiae deletion strains, locus YNL322C, strain KRE1, active compounds read low 1.01 | S. cerevisiae deletion strains, locus YNR049C, strain mso1, active compounds read low 0.996 | S. cerevisiae deletion strains, locus YNR052C, strain pop2, active compounds read low 1.01 | S. cerevisiae deletion strains, locus YOL012C, strain htz1 1.25 | S. cerevisiae deletion strains, locus YOL147C, strain pex11, active compounds read low 1.03 | S. cerevisiae deletion strains, locus YOR001W, strain rrp6, active compounds read low 1.02 | S. cerevisiae deletion strains, locus YOR061W, strain CKA2, active compounds read low 1.01 | S. cerevisiae deletion strains, locus YOR069W, strain VPS5, active compounds read low 1 | S. cerevisiae deletion strains, locus YOR070C, strain gyp1, active compounds read low 0.994 | S. cerevisiae deletion strains, locus YOR080W, strain dia2, active compounds read low 0.968 | S. cerevisiae deletion strains, locus YOR083W, strain WHI5, active compounds read low 0.972 | S. cerevisiae deletion strains, locus YOR106W, strain vam3, active compounds read low 0.971 | S. cerevisiae deletion strains, locus YOR136W, strain idh2, active compounds read low 1.02 | S. cerevisiae deletion strains, locus YOR144C, strain elg1, active compounds read low 1.03 | S. cerevisiae deletion strains, locus YOR184W, strain ser1, active compounds read low 1.02 | S. cerevisiae deletion strains, locus YOR231W, strain MKK1, active compounds read low 1.06 | S. cerevisiae deletion strains, locus YOR265W, strain rbl2, active compounds read low 0.995 | S. cerevisiae deletion strains, locus YOR270C, strain vph1, active compounds read low 1.03 | S. cerevisiae deletion strains, locus YOR290C, strain snf2, active compounds read low 0.997 | S. cerevisiae deletion strains, locus YOR316C, strain cot1, active compounds read low 1.02 | S. cerevisiae deletion strains, locus YPL051W, strain arl3, active compounds read low 0.99 | S. cerevisiae deletion strains, locus YPL078C, strain atp4, active compounds read low 0.967 | S. cerevisiae deletion strains, locus YPL106C, strain sse1, active compounds read low 0.949 | S. cerevisiae deletion strains, locus YPL240C, strain hsp82, active compounds read low 0.99 | S. cerevisiae deletion strains, locus YPL256C, strain CLN2, active compounds read low 0.997 | S. cerevisiae deletion strains, locus YPR119W, strain clb2, active compounds read low 1.02 | S. cerevisiae deletion strains, locus YPR141C, strain kar3, active compounds read low 1.03 | S. cerevisiae deletion strains, locus YPR163C, strain tif3, active compounds read low 1.02 | S. cerevisiae deletion strains, locus YPR167C, strain met16, active compounds read low 1.02 | S. cerevisiae deletion strains, strain wtn01, active compounds read low 1.02 | S. cerevisiae strains, strain wild type, active compounds read low 1
